# Data: PubChem BioAssay (NCI)
# “And” between values parts separate entries of the source, which are not always exact repeats. Equal values may be shown once. Compounds without any hit were thinned out: in the full panel of roughly 79,000, 15% have a hit. Some structures have more than one record in an assay (separate samples or runs), and their calls can disagree. The source made the active and inactive calls. Cut-off read from the data, not from the text of the source: active = growth inhibition above about 70%; inactive = the rest. Where a SMILES comes first, the peptide text is derived from it. [ ]: non-standard residue; d: D form. The star is where a group is joined. Cbz = O=C(OCc1ccccc1)*; Nva = CCC[CH](N)C(=O)O
# Columns and labels:
# [1] = NCI Yeast Anticancer Drug Screen. Data for the rad50 strain (AID 155);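 note: 0% = growth of vehicle-only cultures of the same strain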; details: S. cerevisiae rad50 strain growth inhibition, stronger effect = higher value; at 50.0 µM unless noted
# In short: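 Growth of the mutant yeast was measured after compound exposure and referenced to vehicle-treated cultures.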
# [2] = NCI Yeast Anticancer Drug Screen. Data for the mec2-1 strain (AID 157); details: S. cerevisiae mec2-1 strain, stronger effect = higher value; at 50.0 µM unless noted
# In short: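 Compounds were applied to mec2-1 yeast cells. Their growth was then compared with that of vehicle-treated cultures to give growth inhibition.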
# [3] = NCI Yeast Anticancer Drug Screen. Data for the sgs1 mgt1 strain (AID 161);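 note: 0% = growth of cultures given vehicle only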; details: S. cerevisiae sgs1 mgt1 strain, stronger effect = higher value; at 50.0 µM unless noted
# In short: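 This yeast growth screen uses a strain with defined DNA-repair lesions; compound-treated growth is compared with vehicle-treated growth.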
# [4] = NCI Yeast Anticancer Drug Screen. Data for the cln2 rad14 strain (AID 165);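 note: 0% = growth equal to vehicle treated cultures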; details: S. cerevisiae cln2 rad14 strain, stronger effect = higher value; at 50.0 µM unless noted
# In short: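 Strain: cln2 rad14 yeast, altered in cell cycle control and DNA damage repair. Read-out: growth inhibition vs vehicle.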
# [5] = NCI Yeast Anticancer Drug Screen. Data for the bub3 strain (AID 167); details: S. cerevisiae bub3 mutant strain, stronger effect = higher value; at 50.0 µM unless noted
# In short: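 Whole-cell yeast assay. The mutant strain was incubated with compounds, and growth inhibition was determined by comparison with vehicle-treated cells.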
# [6] = NCI Yeast Anticancer Drug Screen. Data for the mlh1 rad18 strain (AID 175); details: S. cerevisiae mlh1 rad18 strain growth inhibition, stronger effect = higher value; at 50.0 µM unless noted
# In short: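 A repair-deficient yeast strain is exposed to test compound, and growth is scored relative to vehicle-treated controls.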
SMILES,growth inhibition [1],growth inhibition [2],growth inhibition [3],growth inhibition [4],growth inhibition [5],growth inhibition [6]
O=C1CCCCCCCCCCCCCCCCC1,-13.3% (inactive),-5.85% (inactive),-11.3% (inactive),-7.25% (inactive),-2.15% (inactive),-13.9% (inactive)
CCCC(NC(=O)OCc1ccccc1)C(=O)NC(CC(C)C)C(N)=O (stereo not given) (Cbz-[Nva]-Leu-NH2; configuration not given here),12.9% (inactive),2.35% (inactive),5% (inactive),22.2% (inactive),6.55% (inactive),5.15% (inactive)
COC(=O)CCCCC(=O)OC,35.9% (inactive),-0.3% (inactive),15.1% (inactive),-1.9% (inactive),-9% (inactive),13.4% (inactive)
Oc1ccc(/C=C\c2cnccn2)cc1,27.6% (inactive),7.3% (inactive),0.45% (inactive),5.55% (inactive),30.8% (inactive),7.6% (inactive)
O=C(COCC(=O)N/N=C/C=C/c1ccccc1)N/N=C/C=C/c1ccccc1,7.7% (inactive),-6.3% (inactive),-0.65% (inactive),3.35% (inactive),-2.95% (inactive),19.2% (inactive)
O=C(CCN1C(=O)c2ccccc2C1=O)Nc1c(I)cc(I)c(C(=O)O)c1I,-4.6% (inactive),-11.7% (inactive),-20.6% (inactive),-20.2% (inactive),8.65% (inactive),6.8% (inactive)
CC(C)NS(=O)(=O)OCC(O)(CC(Cl)(Cl)Cl)c1ccccc1 (stereo not given),23.8% (inactive),4.2% (inactive),16.9% (inactive),21.9% (inactive),11.7% (inactive),38.7% (inactive)
CCOC1=Nc2ccccc2C1(C)CCO (stereo not given),-45.5% (inactive),-13.2% (inactive),-23.1% (inactive),-62.2% (inactive),-5% (inactive),-4.3% (inactive)
Cn1c(=O)[nH]c2ccc(Cl)cc2c1=O,2.75% (inactive),-5.85% (inactive),-3.25% (inactive),-67.8% (inactive),8.15% (inactive),5.85% (inactive)
CC(C)(C)C(=O)OCC1CCC(n2cnc3c(=O)[nH]c(N)nc32)O1 (stereo not given),34.3% (inactive),2.3% (inactive),-3.65% (inactive),3.05% (inactive),-2.25% (inactive),25.7% (inactive)
O=C(c1ccc(-c2ccccc2)cc1)C(O)c1ccc(-c2ccccc2)cc1 (stereo not given),7.55% (inactive),0.4% (inactive),2.65% (inactive),-5.35% (inactive),1.2% (inactive),4.65% (inactive)
CC1(C)C2CC(C(=O)O)C1C2 (stereo not given),2.75% (inactive),5.8% (inactive),2.05% (inactive),3.8% (inactive),-10.8% (inactive),-19.1% (inactive)
O=c1[nH]nc(Cc2ccccc2)n1C1CCCC1,-1.55% (inactive),-5.3% (inactive),-12.6% (inactive),-17.8% (inactive),-9.6% (inactive),-1.05% (inactive)
O=[N+]([O-])c1c[nH]c2ncnc(Cl)c12,4.25% (inactive),0.6% (inactive),0.35% (inactive),-6.8% (inactive),-3% (inactive),6.8% (inactive)
CCN(CC)CCN=Cc1ccccc1OC,15.9% (inactive),-29.5% (inactive),-3.85% (inactive),3.15% (inactive),11.3% (inactive),15.2% (inactive)
CC(C)OC(=O)C(O)c1ccccc1 (stereo not given),18.2% (inactive),-17.1% (inactive),-25.4% (inactive),-50% (inactive),-9.45% (inactive),8.2% (inactive)
CCN(CC)CCCCCCNc1cc(OC)c(OC)c2c(C)ccnc12,23.6% (inactive),18.1% (inactive),5.6% (inactive),-14.4% (inactive),-1.8% (inactive),28.2% (inactive)
CCCCCCCCCC(=O)N=C(C(N)=O)C(N)=O,-13.2% (inactive),18.3% (inactive),38.5% (inactive),3.75% (inactive),1.7% (inactive),21.8% (inactive)
CC(C)=CC1C(C(=O)Oc2ccccc2C(C)C)C1(C)C (stereo not given),-3.8% (inactive),-11.2% (inactive),2.6% (inactive),-22.6% (inactive),-27% (inactive),4.6% (inactive)
c1ccc2c(CC3NCCN3)cccc2c1,-11.3% (inactive),-32.2% (inactive),-55.2% (inactive),10.8% (inactive),-1.4% (inactive),-13% (inactive)
O=[N+]([O-])c1ccc[nH]c1=S,-5.15% (inactive),-15.8% (inactive),-20.4% (inactive),-7.35% (inactive),23% (inactive),-35.6% (inactive)
CCOC(=O)c1cn[nH]c1C,1.35% (inactive),-0.9% (inactive),-2.2% (inactive),-21.4% (inactive),-3.05% (inactive),-1.95% (inactive)
CC1C(=O)C(c2cccs2)(C2CCCCC2)CC[N+]1(C)C (stereo not given),0% (inactive),4.5% (inactive),-6.05% (inactive),-19.1% (inactive),1.25% (inactive),17.4% (inactive)

SMILES,growth inhibition [1],growth inhibition [2],growth inhibition [3],growth inhibition [4],growth inhibition [5],growth inhibition [6]
CSc1ccc(Cl)cc1,6% (inactive),-4.55% (inactive),1.7% (inactive),16.9% (inactive),-1.2% (inactive),16.1% (inactive)
CC[N+]1(CC)CC[N+]2(CC1)CC[N+]1(CC[N+](CC)(CC)CC1)CC2,-16.9% (inactive),-3.4% (inactive),12.1% (inactive),-26.6% (inactive),1.7% (inactive),2.7% (inactive)
Cc1ccc(/C=N/NC(N)=S)nn1,3.45% (inactive),2.25% (inactive),-8.15% (inactive),-67.4% (inactive),2.45% (inactive),5.4% (inactive)
CCOC(C)=Nc1cc(OC)cc2c1NC(=O)CCS2,-28.9% (inactive),-20.1% (inactive),-36.6% (inactive),-50% (inactive),5.6% (inactive),-40.2% (inactive)
CCNC(=O)COc1ccc(Cl)c(C)c1,-13.6% (inactive),-31.9% (inactive),-30.4% (inactive),-33.8% (inactive),-23.2% (inactive),-29.7% (inactive)
Cc1c2c(c(C)c3c1C(=O)c1cc4c(cc1C3=O)OCO4)OCO2,-9.1% (inactive),-4.35% (inactive),-5.35% (inactive),-4.7% (inactive),-31.9% (inactive),-15.4% (inactive)
Cc1nc(Nc2nc3ccccc3[nH]2)[nH]c(=O)c1CCO,9.6% (inactive),5.4% (inactive),-7.3% (inactive),21.9% (inactive),15.8% (inactive),-6.45% (inactive)
CCN(c1ccccc1)S(=O)(=O)C(C)S(=O)(=O)N(CC)c1ccccc1,-1.05% (inactive),-10.5% (inactive),-1.2% (inactive),-19.8% (inactive),2.2% (inactive),-6.85% (inactive)
CCC1(C)OCCO1,0.5% (inactive),-13.5% (inactive),-12.1% (inactive),-29.9% (inactive),1.05% (inactive),2.2% (inactive)
CCC1=CCN(c2ccccn2)OC1c1ccc(OC)cc1 (stereo not given),32.6% (inactive),13.7% (inactive),49.2% (inactive),22.3% (inactive),40.2% (inactive),24.1% (inactive)
CC(C)CCOC=O,38.1% (inactive),28.4% (inactive),22.8% (inactive),21.6% (inactive),24.9% (inactive),30.5% (inactive)
CN1C2=NCCN2C(=O)c2cc(Cl)ccc21,1.05% (inactive),-21.9% (inactive),15.6% (inactive),8.65% (inactive),13.7% (inactive),9.9% (inactive)
O=C1OCC(c2ccccc2)=C1c1ccccc1,22.3% (inactive),-3% (inactive),20.3% (inactive),-16% (inactive),6.35% (inactive),16.6% (inactive)
CC1CCC2COC(=O)CCC2(C)C1C (stereo not given),5.95% (inactive),0.7% (inactive),-9.75% (inactive),-40.9% (inactive),-17.4% (inactive),-22.9% (inactive)
Cc1ccc(C)c(NC(=O)NC(C)(C)C)c1,-0.2% (inactive),-22.4% (inactive),-2.7% (inactive),-55.1% (inactive),-5.65% (inactive),-4.5% (inactive)
O=C(NCCCl)NC1C(O)OC(CO)C(O)C1O (stereo not given),93.2% (active),96% (active),93.8% (active),76.5% (active),96.8% (active),96.7% (active)
COC(=O)CSSC(C)C,-29.2% (inactive),-15.3% (inactive),-22.1% (inactive),5.1% (inactive),6.4% (inactive),-59.1% (inactive)
CN(C)c1ccc(/C=C/C=C2\C=Cc3ccccc32)cc1,0.55% (inactive),-17.9% (inactive),-6% (inactive),-26.2% (inactive),-0.25% (inactive),-2.75% (inactive)
CCOC(=O)c1c(C)nc(C)c(C(=O)OCC)c1-c1ccc(N(C)C)cc1,3.7% (inactive) and -7.5% (inactive),1.75% (inactive) and 1.25% (inactive),84% (active) and -1.3% (inactive),-4.4% (inactive) and -6.05% (inactive),1.8% (inactive) and -14.7% (inactive),4.05% (inactive) and 5.25% (inactive)
O=C(O)c1ccc([N+](=O)[O-])cc1Br,3.5% (inactive),-2.85% (inactive),-4.65% (inactive),-45% (inactive),-23.6% (inactive),6.2% (inactive)
O=C(O)c1nc2cn1/C=C\C=NCC1=CN3C=CC=NC3(C(=O)O)N1C2 (stereo not given),-14.6% (inactive),-2.95% (inactive),-12.4% (inactive),-43.2% (inactive),1.05% (inactive),-18.9% (inactive)
COC1CC(n2ccc(=O)[nH]c2=O)OC1CO (stereo not given),-8.25% (inactive),-10.6% (inactive),2.65% (inactive),28.1% (inactive),-25.6% (inactive),6.4% (inactive)
